Screening results: PubChem BioAssay, National Center for Advancing Translational Sciences (NCATS)
Sm TGR inh: qHTS Assay for the Inhibitors of Schistosoma Mansoni Peroxiredoxins. Schistosoma mansoni thioredoxin glutathione reductase (TGR), Q962Y6. 3% of 360,000 active. AID 485364, 2010. Potency, µM (highest dose often 114 µM), most hits filed as inhibitors. purified TGR, DTNB reduction, TNB absorbance 405 nm; also: nearly all actives have a fitted effect of over 60% in size
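Kinetic colorimetric format: TGR-catalysed, NADPH-driven DTNB reduction monitored via TNB absorbance. Enzyme dispensed at 20 nM; compound exposure 15 min at room temperature before reaction start.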
NS1 function inh: qHTS Assay for Inhibitors of Influenza NS1 Protein Function; 0.4% of 270,000 active; Potency, µM (titrated, usually from 46.1 µM); calls by dose curve; also: actives are rising curves; nearly all actives have a fitted effect of over 50% in size
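Read-out: OD600 growth recovery of NS1-expressing budding yeast. Cells grown overnight at 30C in -URA glucose medium, washed, resuspended and diluted 1:100 in 2% galactose assay medium, pH 6.0. Same strain lacking NS1 served as positive control.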
Pf growth 48h: Primary qHTS for delayed death inhibitors of the malarial parasite plastid, 48 hour incubation; Potency, µM (top dose mostly 28.7 µM), most hits filed as inhibitors; P. falciparum luciferase growth in erythrocytes, 48 h; 5.9% of 310,000 active; AID 504832, 2011
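Firefly luciferase activity from engineered P. falciparum reports growth; inhibitors lower the luminescent signal. Cultures contained 2% hematocrit erythrocytes at 0.1% final parasitemia.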
AMA1-RON2 inh: qHTS for Inhibitors of AMA1-RON; Towards Development of Antimalarial Drug Lead: Primary Screen; AlphaScreen AMA1-biotinylated RON2 peptide binding; Potency, µM (doses to about 58.2 µM), hits mostly inhibitors; Plasmodium falciparum AMA1 (3D7) - RON2 peptide interaction; 0.2% of 360,000 active; also: nearly all actives have a fitted effect of over 45% in size
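AMA1 (3D7) with his tag at 25 nM final met compounds first, then biotinylated RON2 peptide at 25 nM; detection used donor plus acceptor beads, 10 µg/mL apiece, read by AlphaScreen after 30 min at room temperature.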
Pf growth 96h: Primary qHTS for delayed death inhibitors of the malarial parasite plastid, 96 hour incubation; P. falciparum luciferase reporter growth, 96 h; Potency, µM (titrated, usually from 28.7 µM), usual class: inhibitors; 6.9% of 320,000 active; AID 504834, 2011
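96 h incubation, 37 C, 5% CO2, of luciferase-reporter P. falciparum-infected RBCs (2% hematocrit, 0.05% parasitemia final) with test compounds; endpoint luminescence.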
Hits are given with their value; [ ] = dose if it differs, or a comment. A selection: hits, their analogues and other compounds. The true share with any hit is near 11%. Unless noted, calls follow the shape of the dose curve; as a rule, active = well fitted curve in the direction sought with a large enough effect; inconclusive = small, poorly fitted or top-dose-only effect, or another doubt; inactive = no such curve, though single readings can be large; an effect the other way counts as inactive or inconclusive.

Screening COCCCNC(=O)c1ccc2sc(C3=C[C@@H](O)[C@@H](O)[C@@H](CO)O3)nc2c1 returned AMA1-RON2 inh inactive.
For Cc1ccc(NC(=O)c2cc([N+](=O)[O-])ccc2N2CCOCC2)cc1S(=O)(=O)N1CCOCC1 the results were Sm TGR inh inactive, NS1 function inh inactive, Pf growth 48h inconclusive, AMA1-RON2 inh inactive and Pf growth 96h inconclusive.
COc1cccc(CNc2ccc(N3CCCCC3)cc2)c1OC was read as Sm TGR inh 25µM, NS1 function inh inconclusive, Pf growth 48h 0.52µM, AMA1-RON2 inh 35µM and Pf growth 96h inactive.
`Cc1nnc(SCCC(=O)Nc2ccccc2Cl)o1` gave Sm TGR inh inactive, NS1 function inh inactive, Pf growth 48h inactive, AMA1-RON2 inh inactive and Pf growth 96h inactive.
For CCOC(=O)c1c(C)c(C)n(Cc2cccc(OC)c2OC)c1C the results were Sm TGR inh inconclusive, NS1 function inh inactive, Pf growth 48h 12µM, AMA1-RON2 inh inactive and Pf growth 96h 8.3µM.
COc1ccc(Nc2cnn(-c3nc4ccccc4s3)c(=O)c2Cl)cc1 was read as Sm TGR inh 1.26µM, NS1 function inh inactive, Pf growth 48h inactive, AMA1-RON2 inh inactive and Pf growth 96h inconclusive.
CCOC(=O)c1csc(N/N=C2\CCc3ccccc32)n1 was read as Sm TGR inh inactive, NS1 function inh inactive, AMA1-RON2 inh inactive and Pf growth 96h 13µM.
Screening Cc1cc(C)n2c(SCC(=O)Nc3ccccc3)nnc2n1 returned Sm TGR inh inactive, NS1 function inh inactive, AMA1-RON2 inh inactive and Pf growth 96h inactive.
COC(=O)C1=C(C)NC(=O)/C1=C\c1cc(C)n(-c2ccccc2F)c1C was read as Sm TGR inh 14.1µM, NS1 function inh inactive, Pf growth 48h inconclusive, AMA1-RON2 inh inactive and Pf growth 96h inactive.
For Nc1nc(NCCCN2CCOCC2)nc(Nc2cccc(Cl)c2)c1[N+](=O)[O-] the results were Sm TGR inh inactive, NS1 function inh inactive, Pf growth 48h 5.9µM, AMA1-RON2 inh inactive and Pf growth 96h inconclusive.
`Cc1cc(C)cc(NC(=O)C(c2ccccc2)N2CCN(CC(=O)NC3CC3)CC2)c1` (stereo not given) gave Sm TGR inh inactive, Pf growth 48h 5.22µM, AMA1-RON2 inh inactive[11.6 µM] and Pf growth 96h 9.28µM.
COc1cc2c3nc4n(c(=O)c3n(CC(=O)N3CCCC3)c2cc1OC)CCS4 was read as AMA1-RON2 inh inactive.
For COc1ccc(-n2cc(-c3ccc(C)cc3)[n+]3c2SCC3)cc1 the results were Sm TGR inh inactive, NS1 function inh inactive, Pf growth 48h 0.59µM, AMA1-RON2 inh inactive and Pf growth 96h inconclusive.
CCN(CC)C(=O)C1=C(C)N(CCCOC)C(=O)C(CC(=O)NC2CCCC2)C1 (stereo not given) was read as AMA1-RON2 inh inactive.
For COCCN(C(=O)CSc1nnc(-c2ccc(C(C)(C)C)cc2)n1N)c1c(N)n(CC(C)C)c(=O)[nH]c1=O the results were Sm TGR inh inactive, Pf growth 48h inconclusive, AMA1-RON2 inh inactive and Pf growth 96h inactive.
`COc1cc(OC)cc(C(=O)NNC(=O)c2ccccn2)c1` gave Sm TGR inh inactive, NS1 function inh inactive, Pf growth 48h 9.3µM, AMA1-RON2 inh inactive and Pf growth 96h inconclusive.
Screening CC(=O)Nc1ccc(NC2=CC(=O)c3ccccc3C2=O)cc1 returned Sm TGR inh inactive, NS1 function inh inactive, Pf growth 48h inconclusive, AMA1-RON2 inh inactive and Pf growth 96h 0.586µM.
`O=C(Cn1nc(-c2ccccc2Cl)ccc1=O)Nc1ccc(Br)cc1` gave Sm TGR inh inactive, NS1 function inh inactive, Pf growth 48h inactive, AMA1-RON2 inh inactive and Pf growth 96h inconclusive.
Screening COc1cnc(-c2ccccn2)nc1Oc1ccccc1 returned Sm TGR inh inactive, Pf growth 48h 12µM, AMA1-RON2 inh inactive and Pf growth 96h inconclusive.
Cc1cc(C)c(C#N)c(SCC(=O)c2cccs2)n1 was read as Sm TGR inh inactive, NS1 function inh inactive, Pf growth 48h inactive and AMA1-RON2 inh inactive.
Cc1cc(C)n(C(=O)CNC(=O)c2ccccc2Br)n1 was read as Sm TGR inh inactive, NS1 function inh inactive, Pf growth 48h inactive, AMA1-RON2 inh inactive and Pf growth 96h inactive.
For Cc1cccc(NC(=O)C2CC(=O)N(Cc3ccccc3)C2)n1 (stereo not given) the results were Sm TGR inh inactive, Pf growth 48h inactive, AMA1-RON2 inh inactive and Pf growth 96h inactive.
For C[C@@]12C(=O)N(Cc3ccc(Cl)cc3)CC(=O)N1[C@H]1c3ccccc3OC[C@@H]1[C@@H]2c1ccccc1 the results were Sm TGR inh inactive, Pf growth 48h inconclusive, AMA1-RON2 inh inactive and Pf growth 96h inconclusive.
`COc1ccc(C2c3ccc(O)cc3Oc3ncn(CCN4CCOCC4)c(=N)c32)cc1` (stereo not given) gave Sm TGR inh inactive, NS1 function inh inactive, Pf growth 48h inconclusive, AMA1-RON2 inh inactive and Pf growth 96h inactive.
Screening C=CCn1c(SCC(=O)NC2CCCC2)nc2sc(C)cc2c1=O returned Sm TGR inh inactive, Pf growth 48h inactive, AMA1-RON2 inh inactive and Pf growth 96h 6.6µM.
For CC(=O)c1ccc(N2CCN(C(=S)Nc3ccccc3C(F)(F)F)CC2)cc1 the results were Sm TGR inh inactive, NS1 function inh inactive, Pf growth 48h inconclusive, AMA1-RON2 inh inactive and Pf growth 96h inconclusive.
COc1ccc2[nH]c(C)c(CCN(Cc3cccs3)C(=S)Nc3cccc(F)c3)c2c1 was read as Sm TGR inh inconclusive, NS1 function inh inconclusive, Pf growth 48h 0.37µM, AMA1-RON2 inh inactive and Pf growth 96h 0.738µM.
Nc1ccc(N2CCCCCC2)cc1 was read as Sm TGR inh inconclusive, NS1 function inh inactive, Pf growth 48h 0.41µM and Pf growth 96h inconclusive.
For O=C(O)/C=C/C(=O)Nc1ccc(Cl)cc1C(=O)c1ccccc1 the results were Sm TGR inh 22µM, NS1 function inh inactive, Pf growth 48h inconclusive, AMA1-RON2 inh inactive and Pf growth 96h inconclusive.
`O=C(NCc1cccnc1)c1ccc([N+](=O)[O-])o1` gave Sm TGR inh inconclusive, NS1 function inh inactive, Pf growth 48h 4.1µM, AMA1-RON2 inh inactive and Pf growth 96h inconclusive.
Screening CCCNC(=O)CSc1nc(-c2cccs2)cc(C(F)(F)F)n1 returned Sm TGR inh inactive, NS1 function inh inactive, Pf growth 48h inactive, AMA1-RON2 inh inactive and Pf growth 96h 8.3µM.
`CCc1nc2nc(C)c(NS(=O)(=O)c3ccc(C(C)(C)C)cc3)c(=O)n2[nH]1` gave Sm TGR inh inactive.
For O=C(CCCCCn1c(=O)c2sccc2n(Cc2ccc(Cl)cc2)c1=O)NCc1ccc2c(c1)OCO2 the results were Sm TGR inh inactive.
